CtBP-E1A blk – qHTS Assay for Inhibitors of the CtBP/E1A Interaction; CtBP / adenovirus E1A interaction (AlphaScreen); AlphaScreen GST-E1A/His-CtBP binding, 1536-well; hits give low values; activity change, % (no concentration beside the values); 0.49% of 340,000 active; in the data active means activity change below about -65%; inconclusive means mostly about -30% to -63%; further: on the % scale 0 is the no-effect control and ±100 the full control effect
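Steps: dispense buffer (Tris pH 8.0, NaCl 300 mM, TCEP 1 mM, BSA, Tween 20); add 5X protein mix (GST-E1A, His-CtBP, 125 nM each); pin 23 nL compound; 2 h at 37 °C, dark; add 5X beads (50 ug/mL); 1 h; read.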
BAZ2B inh – qHTS Assay for Inhibitors of BAZ2B | Potency, µM (top dose mostly 114 µM), inactives show at the highest dose activity change, negative = inhibition, actives largely listed as inhibitors | 4.4% of 360,000 active | AID 504333, 2011 | AlphaScreen BAZ2B-H3K14Ac peptide displacement; further: potency means the concentration at half of the fitted maximal effect; on the % scale 0 is the no-effect control and ±100 the full control effect; nearly all actives have a fitted effect of over 60% in size
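AlphaScreen luminescence quantifies BAZ2B engagement of H3K14Ac peptide; the protein and biotinylated peptide are both at 50 nM final, buffer PBS pH 7.4 with 0.01% Tween-20, all steps at room temperature.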
HP1b chromo inh – HTS for Inhibitors of HP1-beta Chromodomain Interactions with Methylated Histone Tails | 0.56% of 390,000 active | AID 540317, 2011 | AlphaScreen HP1-beta / biotin-H3K9me3 peptide binding | Potency, µM (series often up to 114 µM), for inactives: at the highest dose activity change, negative = inhibition, actives largely listed as inhibitors | Chromobox protein homolog 1 (Homo sapiens), P83916; further: potency means the concentration at half of the fitted maximal effect; nearly all actives have a fitted effect of over 70% in size
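AlphaScreen: HP1-beta (50 nM) preformed 30 min with biotin-H3(1-18)K9me3 peptide (50 nM) in PBS pH 7.4, 0.01% Tween-20. Compound added for 30 min at RT, then streptavidin donor/nickel chelate acceptor beads (10 ug/mL) for 30 min.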
JMJD2A Tudor – qHTS Assay for Inhibitors of JMJD2A-Tudor Domain; Lysine-specific demethylase 4A (Homo sapiens), O75164; AlphaScreen JMJD2A-Tudor / H3K4me3 peptide binding; 4.4% of 390,000 active; AID 504339, 2011; Potency, µM (highest dose often 114 µM), for the others: at the highest dose activity change, negative = inhibition, usual class: inhibitors; further: potency means the concentration at half of the fitted maximal effect; on the % scale 0 is the no-effect control and ±100 the full control effect; nearly all actives have a fitted effect of over 50% in size
Target sequence (O75164 whole entry, looked up, the tested form may be a part): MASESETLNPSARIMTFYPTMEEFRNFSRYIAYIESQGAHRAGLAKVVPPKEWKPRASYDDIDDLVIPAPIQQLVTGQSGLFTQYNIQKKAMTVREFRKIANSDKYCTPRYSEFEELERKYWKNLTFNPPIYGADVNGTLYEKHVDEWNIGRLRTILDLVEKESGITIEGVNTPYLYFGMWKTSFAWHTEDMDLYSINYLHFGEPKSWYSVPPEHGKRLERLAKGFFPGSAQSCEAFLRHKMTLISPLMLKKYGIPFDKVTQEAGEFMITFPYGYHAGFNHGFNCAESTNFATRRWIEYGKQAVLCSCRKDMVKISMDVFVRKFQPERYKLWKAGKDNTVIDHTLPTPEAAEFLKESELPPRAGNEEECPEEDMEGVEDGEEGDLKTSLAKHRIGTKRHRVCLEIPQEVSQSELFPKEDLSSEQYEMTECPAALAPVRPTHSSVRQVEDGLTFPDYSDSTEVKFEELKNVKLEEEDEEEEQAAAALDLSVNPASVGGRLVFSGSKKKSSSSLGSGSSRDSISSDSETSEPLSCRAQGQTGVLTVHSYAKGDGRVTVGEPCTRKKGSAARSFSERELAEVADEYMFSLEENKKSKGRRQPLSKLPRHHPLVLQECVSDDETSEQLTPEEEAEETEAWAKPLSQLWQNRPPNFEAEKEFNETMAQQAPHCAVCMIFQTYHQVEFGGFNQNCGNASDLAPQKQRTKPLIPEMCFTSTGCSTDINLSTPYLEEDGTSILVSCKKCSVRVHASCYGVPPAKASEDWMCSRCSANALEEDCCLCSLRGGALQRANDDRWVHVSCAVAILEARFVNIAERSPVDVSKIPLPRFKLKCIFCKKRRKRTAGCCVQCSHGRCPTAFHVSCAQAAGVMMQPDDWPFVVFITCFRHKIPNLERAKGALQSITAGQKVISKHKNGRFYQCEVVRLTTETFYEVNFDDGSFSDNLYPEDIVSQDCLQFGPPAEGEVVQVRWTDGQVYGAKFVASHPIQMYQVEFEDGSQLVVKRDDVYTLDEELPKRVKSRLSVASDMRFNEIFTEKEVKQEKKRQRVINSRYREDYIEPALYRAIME
Six1-Eya2 blk – qHTS Assay for Inhibitors of the Six1/Eya2 Interaction. AID 651725, 2012. activity change, % (concentration not given with the values). AlphaScreen GST-Six1/His-Eya2 binding, biochemical; hits give low values. 0.56% of 360,000 active. Homeobox protein SIX1 (Homo sapiens) + Protein phosphatase EYA2 (Homo sapiens), …; in the data active means activity change below about -65%; inconclusive means mostly about -30% to -63%; further: on the % scale 0 is the no-effect control and ±100 the full control effect
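AlphaScreen luminescence read after one hour at 37 °C in darkness. Pin-transferred compounds met GST-Six1 and His-Eya2 protein (5X stock 250 nM/500 nM) plus glutathione donor and Ni-chelate acceptor beads (5X, 50 ug/mL).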
G9a block – qHTS Assay for Inhibitors of Histone Lysine Methyltransferase G9a. AID 504332, 2011. Potency, µM (highest dose often 102 µM), inactives show top-dose activity, negative = inhibition, most hits filed as inhibitors. 8.8% of 350,000 active. G9a H3K9 monomethylation, AlphaScreen, 2 h. Histone-lysine N-methyltransferase EHMT2 (Homo sapiens), Q96KQ7; further: potency means the concentration at half of the fitted maximal effect; on the % scale 0 is the no-effect control and ±100 the full control effect; nearly all actives have a fitted effect of over 75% in size
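Step 1: enzyme (final 20 nM) with compound, 15 min RT. Step 2: substrate peptide 500 nM and SAM 20 uM, 2 h RT. Step 3: anti-H3K9me1 antibody and AlphaScreen beads, 10 min, then plate read.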
* = called active by the depositor; [ ] = remark or other dose. Sampled rows, rich in hits. Any-hit rate of the full collection: about 10%. Unless noted, the call rests on the fitted dose curve; in most records, active means well fitted inhibition curve with a large enough effect; inconclusive means small, poorly fitted or top-dose-only effect; inactive means no such curve, though single readings can be large or run the other way.

Results for NC(=O)c1c(NC(=O)c2ccccc2)sc2c1CCN(Cc1ccccc1)C2 ?
CtBP-E1A blk: -15; BAZ2B inh: -4%; HP1b chromo inh: 47%; JMJD2A Tudor: -18%; Six1-Eya2 blk: 1; G9a block: 3%

Results for Cc1cc2ccccc2n1CCNC(=O)c1ccccc1F ?
BAZ2B inh: -39%; HP1b chromo inh: -9%; JMJD2A Tudor: -35%; G9a block: -6%[59 µM]

How did COCCCNC(=S)N/N=C/c1ccccc1O do in these assays?
BAZ2B inh: 10µM*; HP1b chromo inh: 43%; JMJD2A Tudor: 56µM*; Six1-Eya2 blk: -90*

Results for COc1ccccc1-c1nnc(SCC(=O)NCc2cccs2)n1N ?
CtBP-E1A blk: 4; BAZ2B inh: -11%; HP1b chromo inh: 22%; JMJD2A Tudor: 1%; Six1-Eya2 blk: -1; G9a block: 6%

Results for CCN(CC)c1nn2c(=O)c(C(=O)NCc3ccc(OC)cc3OC)cnc2s1 ?
BAZ2B inh: -13%; HP1b chromo inh: 18%; JMJD2A Tudor: -12%; G9a block: -1%[59 µM]

Results for O=[N+]([O-])c1cc(-c2nc(-c3ccco3)no2)ccc1NCc1ccccc1 ?
BAZ2B inh: -28%; HP1b chromo inh: 28%; JMJD2A Tudor: -23%; G9a block: -31%[59 µM]

How did CCCCN1C(=O)/C(=C2\SC(N3CCCCC3)=NC2=O)c2ccccc21 do in these assays?
CtBP-E1A blk: inconclusive; BAZ2B inh: -84%; HP1b chromo inh: 16µM*; JMJD2A Tudor: 56µM*; Six1-Eya2 blk: inconclusive; G9a block: 16µM*

How did COc1ccccc1N1CCN(C(=O)c2cc(C(=O)N3CCN(c4ccccc4OC)CC3)cc([N+](=O)[O-])c2)CC1 do in these assays?
BAZ2B inh: inconclusive; HP1b chromo inh: 18%; JMJD2A Tudor: -11%; Six1-Eya2 blk: -4

What do the screens show for `COc1ccccc1CC(O)CC1c2c(cc3c(c2OC)OCO3)CCN1C` (centres undefined)?
CtBP-E1A blk: -8; HP1b chromo inh: 11%; JMJD2A Tudor: -15%; Six1-Eya2 blk: -7

How did CN(C)c1ccc(/C=C2/C(=O)N(c3ccc([N+](=O)[O-])cc3)N=C2N2CCOCC2)cc1 do in these assays?
BAZ2B inh: 7.1µM*; G9a block: -6%[0.501 µM]

What do the screens show for `Cc1cc(C(=O)Nc2nc3ccc(Cl)cc3s2)nn1C`?
CtBP-E1A blk: 4; BAZ2B inh: -2%; HP1b chromo inh: 16%; JMJD2A Tudor: 25µM*; Six1-Eya2 blk: -1; G9a block: -41%

What do the screens show for `O=c1[nH]c(SCc2ccc(Br)cc2)nc2c1CCCC2`?
BAZ2B inh: 1%; HP1b chromo inh: 40%; JMJD2A Tudor: 8%; G9a block: inconclusive

Results for O=C(NCc1ccccc1)/C(=C\c1ccc([N+](=O)[O-])cc1)NC(=O)c1ccco1 ?
CtBP-E1A blk: -4; BAZ2B inh: -20%; HP1b chromo inh: 17%; JMJD2A Tudor: -8%; Six1-Eya2 blk: -2; G9a block: 9%

What do the screens show for `COc1ccccc1C(=O)NC(=S)/C=C1/N(C)c2ccccc2C1(C)C`?
CtBP-E1A blk: -74*; BAZ2B inh: 11µM*; HP1b chromo inh: -85%; JMJD2A Tudor: 16µM*; Six1-Eya2 blk: -73*; G9a block: 10µM*

How did COc1ccccc1C1C(C(=O)c2ccco2)=C(O)C(=O)N1c1cc(C)on1 (centres undefined) do in these assays?
CtBP-E1A blk: 1; BAZ2B inh: -21%; HP1b chromo inh: 25%; JMJD2A Tudor: -9%; Six1-Eya2 blk: 1; G9a block: inconclusive

Results for CN1/C(=C\C(=O)Nc2ccc(Cl)cc2)C(C)(C)c2ccccc21 ?
CtBP-E1A blk: 1; BAZ2B inh: -32%; HP1b chromo inh: 19%; JMJD2A Tudor: -33%; Six1-Eya2 blk: -5; G9a block: inconclusive

Results for Cc1ccc(N2CC(C(=O)Nc3ccc(N(C)C)cc3)CC2=O)cc1C (centres undefined) ?
CtBP-E1A blk: -2; BAZ2B inh: inconclusive; HP1b chromo inh: -6%; JMJD2A Tudor: 56µM*; Six1-Eya2 blk: -18; G9a block: -30%[12.7 µM]

Results for CSCC[C@@H](C(=O)Nc1cccc(F)c1)N1Cc2ccccc2C1=O ?
BAZ2B inh: -34%; HP1b chromo inh: 26%; JMJD2A Tudor: -24%; G9a block: 18µM*

How did Cc1cccc(OCc2n[nH]c(=S)o2)c1C do in these assays?
BAZ2B inh: 56µM*; HP1b chromo inh: 50%; JMJD2A Tudor: -13%; Six1-Eya2 blk: -3; G9a block: 20µM*

Results for CN1CCN(C(=O)c2sc(=S)n(-c3ccccc3)c2N)CC1 ?
CtBP-E1A blk: -3; BAZ2B inh: -7%; HP1b chromo inh: inconclusive; JMJD2A Tudor: 100µM*; Six1-Eya2 blk: 5; G9a block: inconclusive

What do the screens show for `CC(=O)c1c(C)[nH]c(-c2ccccc2)nc1=S`?
CtBP-E1A blk: 6; BAZ2B inh: -36%; HP1b chromo inh: 43%; JMJD2A Tudor: -3%; Six1-Eya2 blk: -3; G9a block: 3.5µM*

What do the screens show for `Cc1ccc(Cn2ncn(-c3ccccc3)c2=O)cc1`?
CtBP-E1A blk: 7; BAZ2B inh: 1%; HP1b chromo inh: 49%; JMJD2A Tudor: 2%[57.1 µM]; Six1-Eya2 blk: 4; G9a block: -1%

What do the screens show for `O=C(CCn1c(=O)c2ccccc2n(CC(=O)NC2CCCC2)c1=O)NCc1ccco1`?
CtBP-E1A blk: -1; BAZ2B inh: -34%; HP1b chromo inh: 26%; JMJD2A Tudor: -2%; Six1-Eya2 blk: 0; G9a block: 8%[59 µM]

How did CN(C)c1ccc(NC(=O)CSc2nnc(-c3ccco3)c(-c3ccco3)n2)cc1 do in these assays?
CtBP-E1A blk: inconclusive; BAZ2B inh: 25µM*; HP1b chromo inh: inconclusive; JMJD2A Tudor: inconclusive; Six1-Eya2 blk: inconclusive; G9a block: 25µM*

How did Cc1ccc(Nc2nc(N)nc(CN3CCN(Cc4ccc5c(c4)OCO5)CC3)n2)c(C)c1 do in these assays?
CtBP-E1A blk: -2; BAZ2B inh: 56µM*; HP1b chromo inh: inconclusive; JMJD2A Tudor: -33%[57.1 µM]; Six1-Eya2 blk: -4; G9a block: 3%

High-throughput results: PubChem BioAssay, National Center for Advancing Translational Sciences (NCATS)
